Calb FLC – C. albicans growth modulation with fluconazole. C. albicans CaCi-2 (fluconazole-resistant clinical isolate) + fluconazole, Alamar Blue growth, 48 h. growth inhibition, % (no concentration beside the values). 300,000 compounds, 0.57% hits. AID 1979;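 active = growth inhibition above about 58% in most replicates, limit read from the data, passing the limit was not always enough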;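 note: all wells also contain fluconazole at 8 µg/ml as a sub-toxic cotreatment; 0% = median of DMSO wells and 100% = median of geldanamycin control wells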
ALR H2O2 inh – blocks human ALR sulfhydryl oxidase activity | P55789 | purified ALR, DTT oxidation, H2O2 HRP-luminol luminescence | inhibition, % (concentration not given with the values) | 290,000 compounds, 3.8% hits;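 active = mean replicate inhibition above about 79%, with every replicate also reaching it, limit read from the data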
Target sequence (P55789 whole entry, looked up): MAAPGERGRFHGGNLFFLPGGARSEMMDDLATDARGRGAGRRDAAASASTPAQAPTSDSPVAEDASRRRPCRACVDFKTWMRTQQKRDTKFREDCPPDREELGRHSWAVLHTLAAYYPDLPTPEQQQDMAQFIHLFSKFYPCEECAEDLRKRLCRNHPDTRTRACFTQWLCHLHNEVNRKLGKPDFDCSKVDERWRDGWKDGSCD
CSC inhib – cancer stem cell inhibition; cancer stem cell-like cells viability, luminescence; inhibition, % at 7.5 µM; 300,000 compounds, 1.1% hits; AID 2717; in the data active = inhibition above about 75%; tested in HMLE shEcad cells
PP1 inh – PP1-alpha (human) inhibition in PP5 counter-screen | P62136 | purified PP1alpha, OMFP fluorescence | inhibition, % at 6.7 µM | 320,000 compounds, 0.9% hits | AID 2235;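 active = inhibition above the mean inhibition of all tested compounds plus 3 SD, computed separately for each screening campaign, cut at about 15% in these data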
Target sequence (P62136 whole entry, looked up): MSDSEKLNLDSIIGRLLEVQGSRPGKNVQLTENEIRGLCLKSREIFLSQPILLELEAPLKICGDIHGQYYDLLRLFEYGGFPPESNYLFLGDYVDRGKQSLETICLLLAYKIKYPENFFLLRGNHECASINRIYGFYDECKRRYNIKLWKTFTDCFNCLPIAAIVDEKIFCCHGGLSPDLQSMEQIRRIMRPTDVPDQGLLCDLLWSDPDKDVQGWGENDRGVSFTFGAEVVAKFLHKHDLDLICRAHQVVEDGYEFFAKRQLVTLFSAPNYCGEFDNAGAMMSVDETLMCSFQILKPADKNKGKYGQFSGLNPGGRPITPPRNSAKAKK
PP5 primary – blocks human protein phosphatase 5 activity; P53041; purified PP5c, OMFP substrate fluorescence; inhibition, % at 6.7 µM; 320,000 compounds, 0.18% hits; AID 1987;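 active = inhibition above the campaign's mean inhibition across all tested compounds plus 3 SD, cut at about 9.5% in these data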;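 note: 0% = DMSO only and 100% = 100 µM cantharidin control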
* = called active by the depositor; x = no result given. The list is not random: actives were taken first. Their share in the collection is about 5.4%.

SMILES	Calb FLC	ALR H2O2 inh	CSC inhib	PP1 inh	PP5 primary
CCCC(=O)NC(c1ccc(N(C)C)cc1)c1ccc2cccnc2c1O (stereo not drawn)	92*	90*	152*	6	4
Cc1ccc2nc(/C(C#N)=C\c3cc(O)ccc3[N+](=O)[O-])[nH]c2c1	30	98*	-13	-1	-2
COc1ccc(/C=N/NC(=O)c2nc(-c3ccccc3)n(-c3ccccc3)n2)cc1OC	8	1	-15	5	-2
O=C(O)c1ccc(COc2c(F)c(F)c(F)c(F)c2F)o1	8	96*	-5	-1	2
CC(=O)Nc1ccc(S(=O)(=O)NCC(=O)OCC(=O)NCc2ccco2)cc1	0	5	2	-5	3
Cc1cccc(C)c1OCCN1C(=O)NC(C)(c2ccccc2)C1=O (stereo not drawn)	26	-3	-3	1	-2
CCCCn1c(-c2ccc(Cl)c(Cl)c2)nc2cc3[nH]c(=O)c(C(C)C)nc3cc21	17	-5	47	16*	4
COc1ccc(/C=N/NC(=O)CNC(=O)c2ccc(S(=O)(=O)N3CCOCC3)cc2)cc1OC	-10	-4	-5	0	-1
CCOC(=O)c1ccc(NC(=O)CC2S/C(=N/N=C/c3c[nH]c4ccccc34)NC2=O)cc1 (stereo not drawn)	22	-5	88*	6	2
N#Cc1ccccc1S(=O)(=O)N1CCN(C(=O)Cc2n[nH]c(=O)c3ccccc23)CC1	x	4	-11	x	x
CCCCN(C(=O)/C=C/c1ccco1)c1c(N)n(Cc2ccccc2)c(=O)[nH]c1=O	113*	x	-2	0	1
COc1cc(NC(=O)c2csc(N)n2)cc(C(=O)Nc2cccc(C(F)(F)F)c2)c1	12	-5	88*	0	3
Cc1cccc2nc(-c3ccco3)c(Nc3ccc4c(c3)OCO4)n12	8	99*	-13	8	2
COC(=O)c1sc(S(=O)(=O)N2CCN(c3ccccc3F)CC2)c(C(=O)OC)c1C	x	-1	x	x	x
Cc1cc(C(=O)N2CCCC(N3CCN(c4cccc(C(F)(F)F)c4)CC3)C2)no1 (stereo not drawn)	-3	1	-1	1	2
Cc1ccc(S(=O)(=O)N(C)CC(=O)NCc2ccncc2)cc1	-13	-16	-6	-1	1
O=C(CSc1nc(-c2ccc(Cl)cc2)[nH]c(=O)n1)Nc1cccc(Cl)c1	-8	99*	49	8	3
O=c1c2c3nc4ccccc4nc3n(/N=C/c3ccccn3)c2ncn1-c1ccccc1	1	-20	35	-2	-1
COc1ccc(N2CCN(C(=O)C3CC(O)CN3S(=O)(=O)c3ccc([N+](=O)[O-])cc3)CC2)cc1 (stereo not drawn)	7	84*	10	0	2
O=C(CS(=O)(=O)c1ccccc1)Nc1ncc([N+](=O)[O-])s1	0	41	-4	-1	-1
CC(C)N=c1scc(-c2ccco2)n1/N=C/c1ccc(O)c(O)c1	x	99*	99*	-1	0
CC(C)c1ccc(OCC(=O)Nc2cccc(C(=O)Nc3ccccc3C(=O)O)c2)cc1	76*	98*	-4	6	1
Cn1c(=O)c2c(-c3ccccc3)n(-n3cnnc3)cc2n(C)c1=O	-4	96*	-12	-3	0
Cc1ccc(O)c(CCc2ccc(O)cc2)n1	-21	94*	-16	-4	3
CC(=O)Oc1cccc2c1C(=O)c1c(OC(C)=O)cc(C(=O)O)cc1C2=O	x	x	21	-1	2
SMILES	Calb FLC	ALR H2O2 inh	CSC inhib	PP1 inh	PP5 primary
CN(C)c1ccc(/C=C/c2nc3ccccc3s2)cc1	-19	x	55	7	1
Cc1onc(C(=O)Nc2sc3c(c2C#N)CCCC3)c1[N+](=O)[O-]	82*	90*	27	-3	3
Cc1ccc(NC(=O)CSC(N)=O)cc1Cl	-27	100*	37	4	4
O=C(NCc1ccco1)c1ccc2c(c1)N(Cc1ccccc1)CCS2	4	98*	129*	5	4
Cc1ccccc1NC(=O)c1ccc2c(c1)N(C)CCS2	-25	98*	9	2	1
O=C(c1ccc(Cn2c(=O)[nH]c3ccsc3c2=O)cc1)N1CCN(c2ccccc2)CC1	-2	3	1	-3	2
COc1ccc2nc(C)cc(N/N=C/c3ccccc3)c2c1	x	-1	97*	3	2
Cc1ccc(-n2nc(C(=O)c3ccccc3)n3c(=O)c(Cc4ccccc4)nnc23)cc1	-8	0	-7	17*	1
CSc1nc(N)nc(SCC(=O)c2ccccc2)c1C#N	-2	3	14	2	3
c1cncc(-c2nnc3sc(-c4ccco4)nn23)c1	-9	6	0	-3	0
Cc1ccc(NC2=C/C(=N\S(=O)(=O)c3cccs3)c3ccccc3C2=O)c(C)c1	-1	-34	-6	9	6
CCOC(=O)N1CCC(N2CCN(CCC(C)C)C(CCO)C2)CC1 (stereo not drawn)	13	-5	21	-4	1
Cc1cc(C)nc(N/N=C/C(Cl)=C/c2ccccc2)n1	49	2	-2	-1	1
N[C@@H](Cc1ccccc1)c1nnc(SCc2ccccc2Cl)o1	-1	98*	-4	0	5
CCCCN=C(NNc1ccc(Br)cc1)C(=O)OCC	0	99*	136*	3	2
Cc1cc(=O)oc2cc(OCC(=O)N3c4ccccc4CC3C)ccc12 (stereo not drawn)	-6	1	x	-1	1
O=C(OCC(=O)N1N=C(c2ccc(Cl)cc2)CC1c1ccco1)c1ccco1 (stereo not drawn)	4	-3	-8	-3	2
COc1cc(NC(=O)c2ccc([N+](=O)[O-])o2)ccc1NC(=O)c1ccco1	x	-23	45	-2	2
CC(=O)c1c(C)nc(-c2cccc([N+](=O)[O-])c2)n1O	76*	51	-5	-1	-4
CCOC(=O)c1csc(N/N=C2\CCCc3ccccc32)n1	1	-149	10	3	3
O=C(NNC(=O)C1[C@H]2CCCC[C@@H]12)c1ccc(=O)oc1 (stereo partly drawn)	2	96*	-9	-2	2
Nc1sccc1C(=O)c1ccc(Cl)cc1	10	x	x	x	x
CCOC(=O)c1cn(CC)c2cc(N3CCSCC3)c(F)cc2c1=O	9	99*	-4	3	0
O=C(O)c1cc(N/N=C/c2ccc(OCc3ccccc3)cc2)ccc1Cl	-7	97*	7	3	0
CCc1nnc(SCC(=O)Nc2ccc(C(C)=O)cc2)nc1CC	4	99*	-7	-2	2
SMILES	Calb FLC	ALR H2O2 inh	CSC inhib	PP1 inh	PP5 primary
CC(C)C(c1nnnn1Cc1ccc(F)cc1)N1CCN(c2ccc(O)cc2)CC1 (stereo not drawn)	-2	100*	11	-4	2
COc1ccc(C2c3[nH]c4ccccc4c3C[C@H]3C(=O)N(c4ccccc4C(=O)N4CCC(C(=O)O)CC4)C(=O)N23)cc1 (stereo partly drawn)	-6	10	13	-7	5
C=CCN1C(=O)C(CC(=O)O)S/C1=N/N=C/c1ccc(N(CC)CC)cc1 (stereo not drawn)	x	99*	5	-2	4
COCC(C)N=C1NN=C(c2ccc(NC(C)=O)cc2)CS1 (stereo not drawn)	26	98*	0	-2	-3
O=C(CSCc1ccccc1)N1CCN(c2ccc(F)cc2)CC1	-5	88*	1	-2	4
CN(C)c1ccc(Nc2nc(N)c([N+](=O)[O-])c(N3CCOCC3)n2)cc1	10	99*	9	-2	1
O=C(CSS(=O)(=O)O)N1CCN(C(=O)c2ccoc2)CC1	-3	98*	11	0	2
O=C(COCc1cc(-c2ccc3c(c2)OCO3)on1)N1CCN(c2cccc(C(F)(F)F)c2)CC1	-2	-6	119*	4	6

High-throughput results (PubChem)
